# Assays:
# ETS1 [1] = biological target: T1, ETS1 (UniProt P14921); assay: ETS1 binding intensity (PBM fluorescence), ETS1 alone (arbitrary fluorescence units); higher = stronger binding; details: ETS1 concentration 1 nM; RUNX1 concentration 0 nM
# T1 sequence: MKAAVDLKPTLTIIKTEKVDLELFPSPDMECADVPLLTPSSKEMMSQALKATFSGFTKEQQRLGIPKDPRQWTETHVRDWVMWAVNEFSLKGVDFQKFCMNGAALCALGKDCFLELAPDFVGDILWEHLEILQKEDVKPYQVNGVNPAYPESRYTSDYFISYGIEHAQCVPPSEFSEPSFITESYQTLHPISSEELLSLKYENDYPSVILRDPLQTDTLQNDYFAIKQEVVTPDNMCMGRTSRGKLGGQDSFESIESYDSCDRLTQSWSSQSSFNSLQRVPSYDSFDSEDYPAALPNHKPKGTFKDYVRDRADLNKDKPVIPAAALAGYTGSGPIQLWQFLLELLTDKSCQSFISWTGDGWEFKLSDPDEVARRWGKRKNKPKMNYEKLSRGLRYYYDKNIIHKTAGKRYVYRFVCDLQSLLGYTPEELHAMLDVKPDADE
# ETS1 [2] = biological target: T1, ETS1; assay: ETS1 binding intensity (PBM fluorescence) in presence of RUNX1, normalised to ETS1-only experiment (arbitrary fluorescence units); higher = stronger binding; details: ETS1 concentration 1 nM; RUNX1 concentration 25 nM
Sequence,ETS1 binding intensity (ETS1 [1]),ETS1 binding intensity (ETS1 [2])
CTCGGAGCGGAACTACTAGGGTGGTTTCTCCTGAGG,464,336
CCTCCAGGAAGCGATAAGTGACTGTGGTGGAGAGAG,663,620
CCACTCCCAGCTCCATCCTGTGGGTAGAACTCAGTG,477,452
AGATGGTGTGGCCGGATGGGGACCACATTGAAGAGA,1090,1240
AGCGGGAGGAAGTGCTGCAGTAGCCACAGCAGCCTG,534,737
GACTGAGATTTCCTGCCAGCAACCACATGGCTTGTC,512,577
TGCCCCCTCCCCCTTCCGCTGTGGCCACCGGCTTTG,764,780
GGGCAGGTGCGGATGCCGAGGAGAGTGGTCACCTCG,449,435
ATGCAGAAGCTACAGGAAGAAGCCGCAGGCCAAGCT,844,1120
AGCGGCTCCTTCCGGCGGCGCGGGTTCCCTTCCCTC,624,581
GGAACGGAGGCGGAAGGGGCCCTGCGGCGACGACGT,679,1070
GTGACCCAATACTTCCTGCCACAATACTGAGAACTC,841,702
TTCTTAGCAGAGGAAGCTGTTTGCGGGGAAAAAGGG,1120,2200
AGCAGATTTGCTGCAGGAAACCACCGAGTCTCACGG,1130,1490
TCCCGAGAGTGCGGCGGAAACCACGCGGCGCCGCCG,1360,1570
ACACCGCTCAGGAAGACAAAGCCACACCTCACACCG,457,356
GTGTTCAGACGGAAGCGTTATTCAGTGGTCAGAGCA,741,1070
TGTCCGGGCAGGAAGGGGTGCTCTGTGGGCTTGGAG,948,1050
TTCTGGACATGCTTCCTGTGGCTTCTCTCCTGCGCT,845,598
TTTAAGGGCGGAAAGGCTTTAGCCGCAAAATGGCTT,547,2380
GCGCAAGGCGCTTCCTCCCCCGCAGCGCGAGCCCCA,477,435
GTGCAGGCAATGAGGATGTTGTGGGGGAGACAGGGA,746,732
AATGGCGGGAAGTAAGAGGAATGTGGGCCTGACTGC,499,386
TGGCCAGGAAGCCACTCGATTGCCGGCGCCCGCAGC,415,458
TGCTGTTTCCTCTGCTGCCGAAGCGGTTTCTTCCAC,443,400

Sequence,ETS1 binding intensity (ETS1 [1]),ETS1 binding intensity (ETS1 [2])
CTGCTGGGCCCCTTCCTGTCAGCGGTTGCTCTTTAC,673,716
ATAAAGGATGTACAGTATTTAGAGAACAGTGGTTAA,553,485
TTTTCCGACGGAAGCCTTACTGCCGCAAACGTCACT,556,503
GGGGGCAGGAAGCAGTGCAGCTCCTTAACCCACTTC,842,892
ACCCAGGGGACTTCCTGGCTCAGTGCCACAACCCAG,545,393
TGTTGGCTGTCCTCCGGAAACCCGCGCCTGGGTCGC,1820,1930
TCTCTTCTCCCCATCCGCCCGAGACCACAGCCACTC,509,507
ACCTCTTCCGAGACCCAAAATGCGCGGTCTGGAGAG,448,328
CTCTTCTTCAGGGTTTCCTGTGGGTACACTGAGAAC,604,602
CGAAGGAGGAAGCTGCACAGGGTGTCTGTGGCTGGC,443,428
GAGGAGGAAAGCGGAAGCGCTGCCCGCAGTGGTAGG,4260,8570
AGCACGTCCCCCTTCTTCCTCCCGCAGAGGGCCTGC,454,461
TGAGAAGGCAGGATAAGTGACCACATATTTATGCCA,435,874
CTATATCACATCCTTTCTCTGACCGCGCTGACTTCG,452,481
GCGCACGCGCGTTGTTTCCGCGGTAGTCAGGGCAGT,477,364
AGCCCTCTGCAACTTCCCGGCCCCACAGCCCCACCC,678,575
TGGATGGCGGCGGATACTGCCCATGCCGCAAGGCCG,464,532
CCAGATTAGGAAACCCACCCGGCCCACAAAAAGCGG,445,302
CAAGCCACTTCCTTTCTTGCTCCCACAACCTGTGTT,579,471
TCAGTGCACTCGGATGTTGGCCGCAGTTGGGGTTAT,453,422
CAAAGCAACCCAAGGGGATGTGGTCACTGGGGTGAG,413,1800
GGTGCCAAGGGCAGAGGATGTGGTGAGGTGTGGAGG,999,4410
TGAGGCTCAGAGGAAGTGACTGGCCCGCAGGGTCAC,1050,1550
CTGTCCACATAAGGAAGTTGGGACCACAAGGTCTTT,870,1350

# — the supplement of paper PMC10681739
